Results filed as inconclusive are left out. Values without a mark were called inactive. Active and inactive are the calls of the source. The call rests on the fitted dose curve; in most records, active means well fitted cell-killing curve with a large enough effect; inconclusive means small, poorly fitted or top-dose-only effect, or effect the other way; inactive means no such curve, though single readings can be large or run the other way.
On the % scale 0 is the no-effect control and ±100 the full control effect; potency means the concentration at half of the fitted maximal effect.

The assay deals with Jar. As to the kind of experiment: Confirmatory qHTS for gynecologic anti-cancer compounds from libraries of approved drugs and bioactive compounds. Further: nearly all actives have a fitted effect of over 55% in size. As to conditions: gynecologic cancer cell panel viability, ATPlite luminescence, 48 h; series mostly up to 57.6 µM. A digest of the protocol:
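ATPlite luminescence read-out of cell viability; IC50 from 11-point 1:3 titrations, 57.5 uM to 0.977 nM, 48 h compound exposure at 37 C, 5% CO2. Cells seeded at 1,000/well 16 h before dosing.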
As to `CC(=O)Nc1cccc(-n2c(=O)n(C3CC3)c(=O)c3c(Nc4ccc(I)cc4F)n(C)c(=O)c(C)c32)c1`, the Potency entry was “inactive”.
Take `CC(C)(C)C(=O)OCOP(=O)(COCCn1cnc2c(N)ncnc21)OCOC(=O)C(C)(C)C`: the Potency was 9.68 µM (active).
Regarding `CC[C@]1(O)C[C@H]2CN(CCc3c([nH]c4ccccc34)[C@@](C(=O)OC)(c3cc4c(cc3OC)N(C=O)[C@H]3[C@@](O)(C(=O)OC)[C@H](OC(C)=O)[C@]5(CC)C=CCN6CC[C@]43[C@@H]65)C2)C1`, the Potency is 0.273 µM (active).
On the same count and under the same terms, the entry for `COC(C(=O)N1Cc2[nH]nc(NC(=O)c3ccc(N4CCN(C)CC4)cc3)c2C1)c1ccccc1` (configuration not stated) is “inactive”.
Take `O=c1[nH]c(=O)n([C@H]2C[C@H](O)[C@@H](CO)O2)cc1C(F)(F)F`: the Potency entry is “inactive”.
For the molecule `COc1cc(Nc2c(C#N)cnc3cc(OCCCN4CCN(C)CC4)c(OC)cc23)c(Cl)cc1Cl`, the Potency is 24.3 µM (active).
Still for that read-out and setting: the figure for `O=C(c1ccc(F)c(F)c1Nc1ccc(I)cc1F)N1CC(O)([C@@H]2CCCCN2)C1` is 21.7 µM (active); for `Cc1ccc(C(N)=O)cc1Nc1nccc(-c2cn(C(C)C)c3cnccc23)n1` it is 6.85 µM (active); for `CNC1CCC(N(Cc2cccc(-c3ccncc3)c2)C(=O)c2sc3ccccc3c2Cl)CC1` (configuration not stated) it is 34.3 µM (active).
For `CC[C@H](Nc1ncnc2nc[nH]c12)c1nc2cccc(F)c2c(=O)n1-c1ccccc1`, the activity change, negative = viability loss was -10.1% [at 10.7 µM].
For the molecule `CCN(CC)CCOc1ccc(/C(=C(\Cl)c2ccccc2)c2ccccc2)cc1`, the Potency is 89.1 µM (active).
Still for that read-out and setting: in the case of `CCc1c2c(nc3ccc(O)cc13)-c1cc3c(c(=O)n1C2)COC(=O)[C@]3(O)CC` it was 1.72 µM (active).
On the same count and under the same terms, the figure for `Nc1ccc(-c2ccc3ncc4ccc(=O)n(-c5cccc(C(F)(F)F)c5)c4c3c2)cn1` is 1.22 µM (active); for `COc1ccc(CCC(=O)c2c(O)cc(O[C@@H]3O[C@H](CO)[C@@H](O)[C@H](O)[C@H]3O[C@@H]3O[C@@H](C)[C@H](O)[C@@H](O)[C@H]3O)cc2O)cc1O` it is “inactive”; for `COc1cc2c(Nc3ccc(NC(=O)c4ccccc4)cc3)ncnc2cc1OCCCN1CCOCC1` it is 38.5 µM (active).
The same measure, in the same setting: in the case of `Cc1ccn(-c2ccc(-c3ncco3)cc2)c(=O)c1-c1ccc2nc(N)ncc2c1` it was “inactive”; in that of `Cc1nc(NC(=O)N2CCCC2C(N)=O)sc1-c1ccnc(C(C)(C)C(F)(F)F)c1` (configuration not stated), 12.2 µM (active); in that of `COc1cc2c(NC3CCN(C(C)C)CC3)nc(C3CCCCC3)nc2cc1OCCCN1CCCC1`, 10.9 µM (active).
For `CC(=O)OC12COC1CC(O)C1(C)C(=O)C(O)C3=C(C)C(OC(=O)C(O)C(NC(=O)OC(C)(C)C)c4ccccc4)CC(O)(C(OC(=O)c4ccccc4)C21)C3(C)C` (configuration not stated), the Potency was 0.0432 µM (active).
Consider `C[C@@H](Oc1cc(-c2cnn(C3CCNCC3)c2)cnc1N)c1c(Cl)ccc(F)c1Cl`, for which the Potency was 15.3 µM (active).
`CNc1nccc(-c2cccnc2Oc2cc(C(=O)Nc3cccc(C(F)(F)F)c3)ccc2C)n1`: the Potency was 19.3 µM (active).
The same measure, in the same setting: in the case of `COc1cccc2c1C(=O)c1c(O)c3c(c(O)c1C2=O)C[C@@](O)(C(=O)CO)C[C@@H]3O[C@H]1C[C@H](N)[C@H](O[C@@H]2CCCCO2)[C@H](C)O1` it was 13.7 µM (active); in that of `CC[C@@]1(O)C(=O)OCc2c1cc1n(c2=O)Cc2c-1nc1ccccc1c2/C=N/OC(C)(C)C`, 0.968 µM (active).
The same measure, in the same setting: the figure for `CCCC(Nc1nc(-c2ccc(NC(=O)NCC)c(OC)c2)ncc1C)c1cccnc1` (configuration not stated) is 0.432 µM (active); for `NC(=O)Nc1cc(-c2cccc(F)c2)sc1C(=O)NC1CCCNC1` (configuration not stated) it is 1.22 µM (active); for `CC1=C(CO)C(=O)O[C@@H]([C@@H](C)[C@H]2CC[C@H]3[C@@H]4C[C@H]5O[C@]56[C@@H](O)C=CC(=O)[C@]6(C)[C@H]4CC[C@]23C)C1` it is 8.41 µM (active).
Same read-out and setting: in the case of `CCS(=O)(=O)N1CCN(c2ccc(Nc3ncc(C(N)=O)c(NC4CC4)n3)cc2)CC1` it was 12.2 µM (active).
In the case of `Nc1ccc(C(=O)Nc2cccc(-c3nc(N4CCOCC4)c4oc5ncccc5c4n3)c2)cn1`, the Potency is 5.44 µM (active).
Still for that read-out and setting: in the case of `Cc1cc(SCc2sc(-c3ccc(C(F)(F)F)cc3)nc2C)ccc1OCC(=O)O` it was “inactive”; in that of `CC1=C(/C=C/C(C)=C/C=C/C(C)=C/C(=O)Nc2ccc(O)cc2)C(C)(C)CCC1`, 21.7 µM (active).
The same measure, in the same setting: the entry for `O=c1[nH]c(=O)n([C@H]2C[C@H](O)[C@@H](CO)O2)cc1Br` is “inactive”.
In the case of `Cc1csc(NC(=O)c2sc3nc4c(c(C(F)(F)F)c3c2N)CCC4)n1`, the Potency was 3.43 µM (active).
Turning to `Cc1cc(C2CCCCC2)n(O)c(=O)c1`, the Potency was 8.86 µM (active).
The same measure, in the same setting: in the case of `CCC1C(=O)N(C)c2cnc(Nc3ccc(C(=O)NC4CCC(N5CCN(CC6CC6)CC5)CC4)cc3OC)nc2N1C(C)C` (configuration not stated) it was 0.0611 µM (active); in that of `Cc1cc(Nc2cc(N3CCN(C)CC3)nc(/C=C/c3ccccc3)n2)n[nH]1`, 24.3 µM (active).
Take `Cc1cnc(CNC(=O)c2c(=O)c3ccc(N4CCCN(C)CC4)nc3n3c2sc2ccccc23)cn1`: the activity change, negative = viability loss was 14.2% [at 10.7 µM].
In the case of `CC(Oc1cc(-n2cnc3ccc(CN4CCN(C)CC4)cc32)sc1C(N)=O)c1ccccc1C(F)(F)F` (configuration not stated), the Potency was 3.06 µM (active).

The values above are taken from PubChem BioAssay AID1345085 (National Center for Advancing Translational Sciences (NCATS), 2018).
